# Several values for one entry are separate records, joined by “and”; a condition that tells them apart may be missing. Equal entries are not always repeated. Records with an inconclusive call do not appear. Where a call stands in place of a potency, no number is given. More than one record can exist for a structure, and the calls need not agree. Activity calls are given as the source filed them. Unless noted, the call rests on the fitted dose curve; in most records, active means well fitted curve in the direction sought with a large enough effect in the repeat runs; inconclusive means weak or mixed curves; inactive means no such curve, though single readings can be large; an effect the other way counts as inactive or inconclusive.
# Legend:
# [1] = qHTS assay to identify small molecule antagonists of the androgen receptor (AR) signaling pathway using the MDA cell line in the presence of 0.5 nM R1881 - cell viability counter screen (AID 1259242); further: nearly all actives have a fitted effect of over 45% in size; further: potency means the concentration at half of the fitted maximal effect
# In short: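 Cytotoxicity toward MDA-kb2 cells is measured by CellTiter-Fluor live-cell protease fluorescence after 16 hr compound exposure at 37C in the presence of 0.5 nM R1881 stimulator.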
# [2] = qHTS assay to identify small molecule HDAC inhibitors (AID 1259364); further: nearly all actives have a fitted effect of over 45% in size; further: potency means the concentration at half of the fitted maximal effect
# In short: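 Homogeneous cell-based luminescent assay of endogenous class I/II HDAC activity; HCT-116 cells, 2 h compound exposure, 30 min HDAC-Glo development at RT.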
# [3] = qHTS assay to identify small molecule HDAC inhibitors - cell viability counter screen (AID 1259365); further: series mostly up to about 92 µM; nearly all actives have a fitted effect of over 50% in size
# In short: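 To flag cytotoxic hits, 1,500 wild-type HCT-116 cells per well, plated the day before, receive test compounds for 2hr at 37 C before CellTiter-Glo reagent and a luminescence read.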
# [4] = qHTS assay to identify small molecule agonists of the sonic hedgehog signaling (Shh) pathway - cell viability counter screen (AID 1259366); further: nearly all actives have a fitted effect of over 50% in size; further: potency means the concentration at half of the fitted maximal effect
# In short: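 Fluorescence from CellTiter-Fluor reports live cells in this counter screen. NIH/3T3-derived Gli1-Luc reporter cells receive test compounds for 24hr at 37C; reagent goes in at 23hr.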
# [5] = qHTS assay to identify small molecule antagonists of the sonic hedgehog signaling (Shh) pathway - cell viability counter screen (AID 1259367); further: nearly all actives have a fitted effect of over 55% in size; further: potency means the concentration at half of the fitted maximal effect
# In short: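 NIH/3T3-derived Gli1-Luc reporter cells (2,000 per well) rested 4 hr at 37 C, then received DMSO compounds plus conditioned medium. After 23 hr of treatment, CellTiter-Fluor was added for 1 hr at 37C and fluorescence read.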
# [6] = qHTS assay to identify small molecule antagonists of the sonic hedgehog signaling (Shh) pathway (AID 1259369; calls by dose curve; further: nearly all actives have a fitted effect of over 45% in size; further: potency means the concentration at half of the fitted maximal effect)
# In short: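 Inhibition of Shh signalling is measured as reduced Gli1-response-element firefly luciferase output in an NIH/3T3-derived stable reporter clone stimulated with conditioned medium for 24hr.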
# [7] = target: Estrogen receptor beta (Homo sapiens) (UniProt Q92731); experiment: qHTS assay to identify small molecule agonists of the estrogen receptor beta (ER-beta) signaling pathway (AID 1259377; active means well fitted activation curve with a large enough effect in the signal ratio in the repeat runs, not every such curve was filed as active; the % refers to the signal ratio; further: potency means the concentration at half of the fitted maximal effect)
# In short: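 Screening used GripTite ER-beta-UAS-bla cells held in 2% charcoal-stripped FBS medium. After overnight (16 hr) compound incubation at 37C, beta-lactamase activity was detected with a FRET substrate by fluorescence.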
# [8] = qHTS assay to identify small molecule agonists of the sonic hedgehog signaling (Shh) pathway (AID 1259368; calls by dose curve;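 further: NIH/3T3-derived 3T3Gli1-Luc cells carrying a stable Gli1-driven firefly luciferase reporter; series mostly up to about 92 µM; nearly all actives have a fitted effect of over 15% in size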)
# In short: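 Steps: seed 3T3 Gli1-Luc cells, incubate 4 hr at 37 C, pin-transfer compounds in DMSO alongside a positive control, incubate 24 hr, add luciferase detection reagent, wait 30 min at room temperature, read luminescence.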
# [9] = target: Androgen receptor (Homo sapiens) (UniProt P10275); experiment: qHTS assay to identify small molecule antagonists of the androgen receptor (AR) signaling pathway using the MDA cell line in the presence of 0.5 nM R1881 (AID 1259243); further: nearly all actives have a fitted effect of over 50% in size
# In short: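 Steps: seed MDA-kb2 cells, incubate 5 hr at 37C; pin-transfer compounds in DMSO; add R1881 to 0.5 nM final; incubate 16 hr; add ONE-Glo, wait 30 min at room temperature; read luminescence.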
# Chain of Estrogen receptor beta (Homo sapiens) (Q92731 whole entry, looked up): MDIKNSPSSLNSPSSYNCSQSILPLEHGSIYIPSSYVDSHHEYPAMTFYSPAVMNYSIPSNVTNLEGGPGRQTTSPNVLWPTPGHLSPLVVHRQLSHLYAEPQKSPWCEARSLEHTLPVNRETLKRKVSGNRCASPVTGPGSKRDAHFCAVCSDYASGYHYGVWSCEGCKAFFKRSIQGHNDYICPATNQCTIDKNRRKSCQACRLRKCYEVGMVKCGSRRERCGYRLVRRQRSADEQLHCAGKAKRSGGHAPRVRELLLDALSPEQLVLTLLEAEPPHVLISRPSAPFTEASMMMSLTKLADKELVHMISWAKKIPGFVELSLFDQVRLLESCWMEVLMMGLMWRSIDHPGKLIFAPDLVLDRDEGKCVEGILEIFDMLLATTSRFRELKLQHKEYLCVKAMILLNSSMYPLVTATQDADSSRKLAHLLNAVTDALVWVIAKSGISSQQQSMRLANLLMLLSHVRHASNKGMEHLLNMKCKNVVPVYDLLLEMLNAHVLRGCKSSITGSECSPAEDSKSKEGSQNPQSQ
# Chain of Androgen receptor (Homo sapiens) (P10275 whole entry, looked up): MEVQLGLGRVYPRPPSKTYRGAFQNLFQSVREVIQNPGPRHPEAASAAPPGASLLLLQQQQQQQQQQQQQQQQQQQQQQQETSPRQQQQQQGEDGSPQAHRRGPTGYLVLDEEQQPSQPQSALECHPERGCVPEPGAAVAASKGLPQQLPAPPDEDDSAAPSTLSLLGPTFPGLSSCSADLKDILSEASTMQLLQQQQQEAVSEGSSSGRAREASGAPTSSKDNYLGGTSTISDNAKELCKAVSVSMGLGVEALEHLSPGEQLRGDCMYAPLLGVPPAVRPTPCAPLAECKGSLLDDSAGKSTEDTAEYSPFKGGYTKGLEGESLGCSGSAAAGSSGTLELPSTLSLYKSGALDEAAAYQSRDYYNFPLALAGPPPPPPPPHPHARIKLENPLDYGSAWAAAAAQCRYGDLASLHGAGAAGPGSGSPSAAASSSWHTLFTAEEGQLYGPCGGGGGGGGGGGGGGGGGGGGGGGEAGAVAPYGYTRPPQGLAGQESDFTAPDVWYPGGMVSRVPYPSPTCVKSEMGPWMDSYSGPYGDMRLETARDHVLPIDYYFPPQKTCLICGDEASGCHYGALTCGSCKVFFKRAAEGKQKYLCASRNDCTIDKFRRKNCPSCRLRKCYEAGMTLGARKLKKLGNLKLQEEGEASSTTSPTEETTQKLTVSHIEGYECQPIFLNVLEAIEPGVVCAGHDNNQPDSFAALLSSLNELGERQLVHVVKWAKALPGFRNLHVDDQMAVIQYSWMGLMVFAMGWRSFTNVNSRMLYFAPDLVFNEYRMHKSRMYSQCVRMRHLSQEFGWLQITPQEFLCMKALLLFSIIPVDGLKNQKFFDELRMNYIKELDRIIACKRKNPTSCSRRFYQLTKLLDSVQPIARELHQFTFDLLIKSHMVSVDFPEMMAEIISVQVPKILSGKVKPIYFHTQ
SMILES,Potency [1],Potency [2],outcome [3],Potency [4],Potency [5],Potency [6],Potency [7],outcome [8],outcome [9]
COCC(=O)O,inactive,inactive,inactive,inactive,inactive,1.25 µM (active) and inactive,inactive,,
C=C1CC[C@H](O)CC1=C/C=C1\CCC[C@]2(C)[C@@H]([C@H](C)/C=C/[C@H](C)C(C)C)CC[C@@H]12,inactive,inactive,inactive,inactive,,4.81 µM (active) and 17.2 µM (active),inactive,,
OC1CCCC1,inactive,inactive,inactive,inactive,inactive,inactive,inactive,,
Cc1cc(O)c2c(c1)C(=O)c1cc(O)cc(O)c1C2=O,inactive and 48.6 µM (active),5.32 µM (active) and 1.93 µM (active),inactive,inactive,inactive and 54.5 µM (active),34.4 µM (active),4.86 µM (active),,
CC(C)NCC(O)COc1cccc2ccccc12 (stereo not given),inactive,inactive,inactive,inactive,inactive,24.3 µM (active),inactive,,
O=C1N=C(O)CN1/N=C/c1ccc(-c2ccc([N+](=O)[O-])cc2)o1,,inactive,inactive,,,inactive,,inactive,
O=C1O[C@H](CO)[C@@H](O)[C@H](O)[C@H]1O,inactive,inactive,inactive,inactive,inactive,inactive,inactive,,
O=C(O)c1ccc([N+](=O)[O-])cc1,inactive,inactive,inactive,inactive,inactive,inactive,inactive,,
CCCCC(CC)COC(=O)CCCCCCCC(=O)OCC(CC)CCCC (stereo not given),inactive,inactive,inactive,inactive,inactive,15.4 µM (active) and inactive,inactive,,
O=[N+]([O-])C(CO)(CO)CO,inactive,inactive,inactive,30.2 µM (active) and 48.6 µM (active),214 nM (active) and inactive,0.151 µM (active),inactive,,
COCC(C)O (stereo not given),inactive,inactive,inactive,inactive,inactive,inactive,,,
O=S(=O)(O)c1cc(S(=O)(=O)O)c2c(N=Nc3ccccc3)c(O)ccc2c1,,inactive,inactive,,,inactive,inactive,inactive,
CCOC(=O)[C@H](CCc1ccccc1)N[C@@H](C)C(=O)N1Cc2ccccc2C[C@H]1C(=O)O,inactive,inactive,inactive,inactive,,inactive and 16.8 µM (active),inactive,inactive,
CC(C)(C)C(=O)C1C(=O)c2ccccc2C1=O,inactive,inactive,inactive,inactive,60.5 µM (active),68.6 µM (active),inactive,,
O=C(c1ccc(O)cc1)c1ccc(O)cc1O,inactive,,inactive,inactive,inactive,55 µM (active),13.8 µM (active) and 12.2 µM (active),,
O=[N+]([O-])c1cc(N(CCO)CCO)ccc1NCCO,,,,inactive,inactive,inactive,inactive,,inactive

SMILES,Potency [1],Potency [2],outcome [3],Potency [4],Potency [5],Potency [6],Potency [7],outcome [8],outcome [9]
CC#C[C@]1(O)CC[C@H]2[C@@H]3CCC4=CC(=O)CCC4=C3[C@@H](c3ccc(N(C)C)cc3)C[C@@]21C,inactive,inactive,inactive,inactive,inactive,,inactive,inactive,
CC1(C)O[C@@H]2C[C@H]3[C@@H]4C[C@H](F)C5=CC(=O)CC[C@]5(C)[C@H]4[C@@H](O)C[C@]3(C)[C@]2(C(=O)CO)O1,inactive,inactive,inactive,inactive,inactive,inactive,inactive,,
COC(=O)c1ccc(C(=O)OC)cc1,inactive,,inactive,6.95 µM (active) and inactive,2.2 µM (active) and inactive,982 nM (active) and inactive,inactive,,
Cc1cc(O)cc(C)c1Cl,inactive,inactive,inactive,inactive,inactive,3.06 µM (active),inactive,inactive,
C/C=C(C)/C=C/C=C(C)C,inactive,inactive,inactive,inactive,inactive,27.3 µM (active),inactive,,
CC1CC(OC(=O)c2ccccc2O)CC(C)(C)C1 (stereo not given),inactive,inactive,inactive,inactive,60.5 µM (active) and inactive,27 µM (active) and inactive,,,
CC(=O)CCc1ccccc1,inactive,inactive,inactive,inactive,inactive,inactive,inactive,inactive,
Cc1ccc(N)c(S(=O)(=O)O)c1,inactive,inactive,inactive,inactive,inactive,inactive,inactive,,
CNC[C@H](O)[C@@H](O)[C@H](O)[C@H](O)CO,inactive,inactive,inactive,inactive,inactive,inactive,inactive,,
C=C(C)C(=O)OCCCCCCCCCCCC,inactive,inactive,inactive,inactive,inactive,inactive,inactive,,
CC(C)(N=C=O)c1cccc(C(C)(C)N=C=O)c1,inactive,inactive,inactive,inactive,inactive,inactive,,,
CCCCNC(N)=O,inactive,inactive,inactive,inactive,inactive,inactive,inactive,,
C=C1C2CCC(C2)C1(C)C (stereo not given),inactive,inactive,inactive,inactive,inactive,inactive,inactive,,
C=C(C)C(=O)OCCCCCC,inactive,inactive,inactive,inactive,inactive,inactive,,,
CS(=O)(=O)Nc1ccc([N+](=O)[O-])cc1Oc1ccccc1,inactive,inactive,inactive,,,inactive,inactive,,
Cc1cc(Cc2ccc(N)c(C)c2)ccc1N,inactive,inactive,inactive,inactive,inactive,inactive,inactive,,

# From PubChem BioAssay (Tox21)
